Reference: publication PMC5540273 (PLoS ONE, 2017)
Several values for one entry are separate records, joined by “and”; a condition that tells them apart may be missing. Equal values may be shown once. Read-outs that look alike come from different tables or passages of the source.

What was measured:
ROCK1 = conditions: n = 1
ROCK2 = conditions: n = 1
ROS1 = conditions: n = 1
[1] = system: RPS6KA4(Kin.Dom.1-N-terminal); conditions: n = 1
[2] = system: RPS6KA4(Kin.Dom.2-C-terminal); conditions: concentration: 1 μM, replicates: in singlicate; n = 1
[3] = system: RPS6KA5(Kin.Dom.1-N-terminal); conditions: n = 1
[4] = system: RPS6KA5(Kin.Dom.2-C-terminal); conditions: n = 1
[5] = system: T1, RSK1(Kin.Dom.1-N-terminal); conditions: n = 1
T1 construct: gene RPS6KA1

[6] = system: T2, RSK1(Kin.Dom.2-C-terminal); conditions: n = 1
T2 construct: gene RPS6KA1

[7] = system: T3, RSK2(Kin.Dom.1-N-terminal); conditions: n = 1
T3 construct: gene RPS6KA3

[8] = system: T4, RSK2(Kin.Dom.2-C-terminal); conditions: n = 1
T4 construct: gene RPS6KA3

[9] = system: T5, RSK3(Kin.Dom.1-N-terminal); conditions: n = 1
T5 construct: gene RPS6KA2

[10] = system: T6, RSK3(Kin.Dom.2-C-terminal); conditions: n = 1
T6 construct: gene RPS6KA2

[11] = system: T7, RSK4(Kin.Dom.1-N-terminal); conditions: concentration: 1 μM, replicates: in singlicate; n = 1
T7 construct: gene RPS6KA6

[12] = system: T8, RSK4(Kin.Dom.2-C-terminal); conditions: n = 1
T8 construct: gene RPS6KA6

S6K1 = conditions: n = 1
SBK1 = conditions: n = 1
SGK2 = conditions: concentration: 1 μM, replicates: in singlicate; n = 1
SGK3 = conditions: n = 1
SGK = conditions: concentration: 1 μM, replicates: in singlicate; n = 1
[13] = concentration: 1 μM, replicates: in singlicate
[14] = concentration: 1 μM,replicates: in singlicate, 1 µM
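Also: KINOMEscan kinase panel screen.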

Cc1c(O)cccc1Nc1ccnc2ccc(C(F)(F)F)cc12.Cl [GW466413]
%Inh (ROCK1; [13]): 10% | %Inh (ROCK2; [13]): 20% | %Inh (ROS1; [13]): 3% | %Inh [1, 13]: 17% | %Inh [2]: 0% | %Inh [3, 13]: 32% | %Inh [4, 13]: 0% | %Inh [5, 13]: 0% | %Inh [6, 13]: 2% | %Inh [7, 13]: 0% | %Inh [8, 13]: 16% | %Inh [9, 13]: 0% | %Inh [10, 13]: 0% | %Inh [11]: 4% | %Inh [12, 13]: 0% | %Inh (S6K1; [13]): 0% | %Inh (SBK1; [13]): 0% | %Inh (SGK2): 0% | %Inh (SGK3; [13]): 2% | %Inh (SGK): 0%

O=C(Nc1ccccc1)Nc1cccc(Oc2ccc3nccn3n2)c1
%Inh (ROCK1; [13]): 0% | %Inh (ROCK2; [13]): 0% | %Inh (ROS1; [13]): 0% | %Inh [1, 13]: 43% | %Inh [2]: 0% | %Inh [3, 13]: 0% | %Inh [4, 13]: 0% | %Inh [5, 13]: 0% | %Inh [6, 13]: 0% | %Inh [7, 13]: 0% | %Inh [8, 13]: 32% | %Inh [9, 13]: 9% | %Inh [10, 13]: 14% | %Inh [11]: 0% | %Inh [12, 13]: 0% | %Inh (S6K1; [13]): 0% | %Inh (SBK1; [13]): 0% | %Inh (SGK2): 8% | %Inh (SGK3; [13]): 9% | %Inh (SGK): 0%

Cc1cc(NCC(c2ccccc2)c2ccccc2)nc(NCc2ccc(C(F)(F)F)cc2)n1 [GW497681]
%Inh (ROCK1; [13]): 0% | %Inh (ROCK2; [13]): 23% | %Inh (ROS1; [13]): 0% | %Inh [1, 13]: 0% | %Inh [2]: 0% | %Inh [3, 13]: 0% | %Inh [4, 13]: 1% | %Inh [5, 13]: 0% | %Inh [6, 13]: 6% | %Inh [7, 13]: 0% | %Inh [8, 13]: 4% | %Inh [9, 13]: 0% | %Inh [10, 13]: 1% | %Inh [11]: 0% | %Inh [12, 13]: 28% | %Inh (S6K1; [13]): 0% | %Inh (SBK1; [13]): 0% | %Inh (SGK2): 0% | %Inh (SGK3; [13]): 6% | %Inh (SGK): 0%

CSc1nn2c(=O)cc(N3CCOCC3)nc2n1Cc1cccc(C(F)(F)F)c1C [GSK2363608]
%Inh (ROCK1; [14]): 98.3% and 17% | %Inh (ROCK2; [14]): 98.9% and 0% | %Inh (ROS1; [14]): 14% and 0% | %Inh [1, 14]: 28% and 0% | %Inh [2]: 0% | %Inh [3, 14]: 12% and 0% | %Inh [4, 14]: 19% and 9% | %Inh [5, 14]: 20% and 10% | %Inh [6, 14]: 1% and 0% | %Inh [7, 14]: 9% and 2% | %Inh [8, 14]: 0% and 5% | %Inh [9, 14]: 0% and 16% | %Inh [10, 14]: 10% and 0% | %Inh [11]: 0% | %Inh [12, 14]: 3% and 0% | %Inh (S6K1; [14]): 3% and 10% | %Inh (SBK1; [14]): 1% and 2% | %Inh (SGK2): 0% | %Inh (SGK3; [14]): 6% and 4% | %Inh (SGK): 0%

Cn1ccc2ncnc(Oc3cccc(C(=O)Nc4ccccc4)c3)c21
%Inh (ROCK1; [13]): 0% | %Inh (ROCK2; [13]): 16% | %Inh (ROS1; [13]): 4% | %Inh [1, 13]: 0% | %Inh [2]: 18% | %Inh [3, 13]: 19% | %Inh [4, 13]: 0% | %Inh [5, 13]: 0% | %Inh [6, 13]: 9% | %Inh [7, 13]: 0% | %Inh [8, 13]: 0% | %Inh [9, 13]: 0% | %Inh [10, 13]: 13% | %Inh [11]: 14% | %Inh [12, 13]: 0% | %Inh (S6K1; [13]): 0% | %Inh (SBK1; [13]): 0% | %Inh (SGK2): 2% | %Inh (SGK3; [13]): 26% | %Inh (SGK): 0%

CC1=C(C(=O)Nc2cc3cn[nH]c3cc2F)C(c2ccc(C(F)(F)F)cc2)CC(=O)N1 (stereo not shown) [GSK429286]
%Inh (ROCK1; [13]): 99.1% | %Inh (ROCK2; [13]): 98.2% | %Inh (ROS1; [13]): 0% | %Inh [1, 13]: 16% | %Inh [2]: 0% | %Inh [3, 13]: 0% | %Inh [4, 13]: 0% | %Inh [5, 13]: 5% | %Inh [6, 13]: 18% | %Inh [7, 13]: 19% | %Inh [8, 13]: 0% | %Inh [9, 13]: 22% | %Inh [10, 13]: 0% | %Inh [11]: 0% | %Inh [12, 13]: 18% | %Inh (S6K1; [13]): 14% | %Inh (SBK1; [13]): 22% | %Inh (SGK2): 4% | %Inh (SGK3; [13]): 4% | %Inh (SGK): 0%

Cc1cccc(-c2cc(Nc3ccncc3)c3ccccc3n2)n1 [GSK223675]
%Inh (ROCK1; [13]): 0% | %Inh (ROCK2; [13]): 0% | %Inh (ROS1; [13]): 0% | %Inh [1, 13]: 0% | %Inh [2]: 0% | %Inh [3, 13]: 5% | %Inh [4, 13]: 100% | %Inh [5, 13]: 30% | %Inh [6, 13]: 35% | %Inh [7, 13]: 0% | %Inh [8, 13]: 0% | %Inh [9, 13]: 5% | %Inh [10, 13]: 10% | %Inh [11]: 0% | %Inh [12, 13]: 21% | %Inh (S6K1; [13]): 0% | %Inh (SBK1; [13]): 3% | %Inh (SGK2): 0% | %Inh (SGK3; [13]): 0% | %Inh (SGK): 0%

Cn1ccc2ncnc(Oc3ccc(NC(=O)Nc4ccccc4)cc3)c21
%Inh (ROCK1; [13]): 0% | %Inh (ROCK2; [13]): 24% | %Inh (ROS1; [13]): 15% | %Inh [1, 13]: 21% | %Inh [2]: 0% | %Inh [3, 13]: 0% | %Inh [4, 13]: 2% | %Inh [5, 13]: 0% | %Inh [6, 13]: 0% | %Inh [7, 13]: 0% | %Inh [8, 13]: 0% | %Inh [9, 13]: 12% | %Inh [10, 13]: 0% | %Inh [11]: 0% | %Inh [12, 13]: 0% | %Inh (S6K1; [13]): 0% | %Inh (SBK1; [13]): 0% | %Inh (SGK2): 7% | %Inh (SGK3; [13]): 28% | %Inh (SGK): 1%

Cl.O=C(Nc1cccc(-c2nn3ncccc3c2-c2ccnc(Nc3cccnc3)n2)c1)c1c(F)cccc1F [GSK312879]
%Inh (ROCK1; [13]): 0% | %Inh (ROCK2; [13]): 0% | %Inh (ROS1; [13]): 0% | %Inh [1, 13]: 20% | %Inh [2]: 0% | %Inh [3, 13]: 9% | %Inh [4, 13]: 0% | %Inh [5, 13]: 8% | %Inh [6, 13]: 10% | %Inh [7, 13]: 27% | %Inh [8, 13]: 6% | %Inh [9, 13]: 23% | %Inh [10, 13]: 10% | %Inh [11]: 12% | %Inh [12, 13]: 0% | %Inh (S6K1; [13]): 14% | %Inh (SBK1; [13]): 41% | %Inh (SGK2): 1% | %Inh (SGK3; [13]): 0% | %Inh (SGK): 0%

Fc1cccc(COc2nnc(-c3ccc4c(c3)CCO4)o2)c1
%Inh (ROCK1; [13]): 0% | %Inh (ROCK2; [13]): 0% | %Inh (ROS1; [13]): 0% | %Inh [1, 13]: 0% | %Inh [2]: 30% | %Inh [3, 13]: 0% | %Inh [4, 13]: 9% | %Inh [5, 13]: 0% | %Inh [6, 13]: 43% | %Inh [7, 13]: 0% | %Inh [8, 13]: 35% | %Inh [9, 13]: 0% | %Inh [10, 13]: 22% | %Inh [11]: 0% | %Inh [12, 13]: 8% | %Inh (S6K1; [13]): 0% | %Inh (SBK1; [13]): 0% | %Inh (SGK2): 0% | %Inh (SGK3; [13]): 0% | %Inh (SGK): 0%

COC(=O)c1c(-c2ccccc2)c2cc(OC)ccc2c(=O)n1Cc1ccccc1
%Inh (ROCK1; [13]): 0% | %Inh (ROCK2; [13]): 0% | %Inh (ROS1; [13]): 0% | %Inh [1, 13]: 0% | %Inh [2]: 4% | %Inh [3, 13]: 15% | %Inh [4, 13]: 0% | %Inh [5, 13]: 11% | %Inh [6, 13]: 18% | %Inh [7, 13]: 0% | %Inh [8, 13]: 41% | %Inh [9, 13]: 8% | %Inh [10, 13]: 21% | %Inh [11]: 0% | %Inh [12, 13]: 27% | %Inh (S6K1; [13]): 8% | %Inh (SBK1; [13]): 2% | %Inh (SGK2): 0% | %Inh (SGK3; [13]): 16% | %Inh (SGK): 0%
